In PubChem BioAssay (NCATS):
The source made the active and inactive calls. Calls follow the shape of the dose curve; as a rule, active = well fitted activation curve with a large enough effect; inconclusive = small, poorly fitted or top-dose-only effect; inactive = no such curve, though single readings can be large or run the other way.

biological target: Cytochrome P450 3A4 (Homo sapiens) (UniProt P08684); assay: qHTS Assay for Activators of Cytochrome P450 3A4 (AID 885); settings: recombinant CYP3A4, Luciferin-PPXE luminescence, 60 min; series mostly up to 57.1 µM; activity change, positive = activation: at the top concentration; also: nearly all actives have a fitted effect of over 65% in size
Outline: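 Human CYP3A4 (20 nM) with Luciferin-PPXE at 25 uM (its KM) in 200 mM KPO4; 10 min compound preincubation, then NADPH regeneration and 60 min reaction at RT. Luciferin read by luminescence; normalized to 57 uM ketoconazole full inhibition.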

Chain of Cytochrome P450 3A4 (Homo sapiens) (P08684 whole entry, looked up): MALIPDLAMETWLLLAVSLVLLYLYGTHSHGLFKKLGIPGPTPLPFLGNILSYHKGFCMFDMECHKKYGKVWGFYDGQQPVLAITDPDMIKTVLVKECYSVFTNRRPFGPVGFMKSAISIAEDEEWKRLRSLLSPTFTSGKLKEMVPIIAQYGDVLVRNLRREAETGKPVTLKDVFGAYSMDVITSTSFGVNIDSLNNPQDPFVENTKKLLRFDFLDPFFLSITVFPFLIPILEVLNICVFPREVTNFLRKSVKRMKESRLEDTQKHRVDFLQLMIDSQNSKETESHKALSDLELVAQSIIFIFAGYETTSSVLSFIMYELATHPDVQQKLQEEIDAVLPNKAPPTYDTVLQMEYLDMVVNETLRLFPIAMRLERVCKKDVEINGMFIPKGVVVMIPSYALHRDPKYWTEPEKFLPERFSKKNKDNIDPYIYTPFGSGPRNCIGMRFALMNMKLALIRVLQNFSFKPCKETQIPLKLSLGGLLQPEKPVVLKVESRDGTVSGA

Activity change, positive = activation, inactive:
CCCCCCN(C(=O)CCCCCN1C(=O)NC(C2CCCCC2)C(C(=O)OCc2ccccc2)=C1C)C(C(=O)NCCCC)c1ccc(OCC(=O)OC)c(C(=O)OC)c1 (stereo unspecified) -91%
COC(=O)c1ccc(C(/C=C/[C@@H](C)C(=O)NCCc2c[nH]c3ccccc23)NC(=O)OCc2ccccc2)cc1 (stereo partly specified) -85.6%
CN(C)C(=O)[C@H]1C[C@@H]1[C@H](NC(=O)OCc1ccccc1)c1ccccc1 -85.8%
COC(=O)c1ccc(C(/C=C/[C@@H](C)C(=O)NCc2ccccc2)NC(=O)OCc2ccccc2)cc1 (stereo partly specified) -72.9%
CCCCCCN(C(=O)CCCCCN1C(=O)NC(c2ccc(-c3ccccc3)cc2)C(C(=O)OCc2ccccc2)=C1C)C(C)C(=O)NCCCC (stereo unspecified) -95.4%
CNC(=O)[C@@]1(Cc2ccccc2)C=C[C@@H](C)N1C(=O)OC -87.1%
COC(=O)c1ccc(C(NC(=O)OCc2ccccc2)/C(=C/[C@@H](C)C(=O)NCc2ccc(-c3ccccc3)cc2)c2cccnc2)cc1 (stereo partly specified) -87.2%
CNC(=O)[C@]1(C)C[C@H]1[C@H](NC(=O)[C@]1(C)C[C@H]1[C@H](NC(=O)[C@]1(C)C[C@H]1[C@H](NC(=O)[C@]1(C)C[C@H]1[C@H](NC(=O)OCc1ccccc1)c1ccccc1)c1ccccc1)c1ccccc1)c1ccccc1 -67.3%
COC(=O)c1ccc(C(NC(=O)OCc2ccccc2)/C(=C/[C@@H](C)C(=O)NCc2ccc(OC)c(OC)c2)c2cccnc2)cc1 (stereo partly specified) -92.1%
C=C(N(C)C)[C@]1(C)C[C@H]1[C@H](NC(=O)CNC(=O)OCc1ccccc1)c1ccccc1 -94%
COC(=O)c1ccc(C(NC(=O)OCc2ccccc2)/C(F)=C/[C@@H](C)C(=O)N(C)Cc2cccnc2)cc1 (stereo partly specified) -89.8%
